Laboratory results taken from ChEMBL document CHEMBL3988442, “University of Dundee, Small-Polar-MMV Screening Library” (2021).

Each molecule was assayed against AMP-activated protein kinase, AMPK (Homo sapiens) (UniProt P54646+O43741+P54619+Q9UGJ0+Q9Y478+Q13131+Q9UGI9) (assay: AMP-dependent Kinase enzyme assay. An in vitro enzyme assay that detects ADP turnover that is directly proportional to AMPK activity. This uses naive AMPK that is activated during the assay with MK-8722). Conditions: 30 µM.
Type: functional
Design: scale not given: direction of the effect not stated beside the values
`CCNC(=O)c1ccnc(CC2COc3c(cccc3OC)C2)c1` (centres undefined) showed a Percent Effect of -3.13%. `CCn1nc(C)c(C(=O)N2C[C@@H](CN(C)CCOC)[C@@H](CO)C2)c1C` was tested, and the Percent Effect was -7.64%. For `Cc1ccc(C(CNC(=O)c2cc(=O)c3ccccc3[nH]2)N(C)C)cc1` (centres undefined), the Percent Effect was 6.26%. Work on `Cc1ccc(C(=O)NCc2cc(F)ccc2N2CCCN(C)CC2)o1` yielded a Percent Effect of 9.19%. In the case of `CN(Cc1nc(C(C)(C)C)no1)C1CCS(=O)(=O)C1` (centres undefined), the Percent Effect is reported as 2.12%. `O=C1CN(Cc2cn(CC3CCN(C4CCSCC4)CC3)nn2)CCN1` was tested, and the Percent Effect was -3.51%. Molecule `Cn1ccc(NC(=O)CN2CCN(C3CCCC3)C(=O)C2)n1` has a Percent Effect of 4.97%. With `CN(CCOc1ccccc1F)C1CCOC1=O` (centres undefined) the Percent Effect was -5.42%. In the case of `CCOCCN1CCN(c2ccc(C#N)cn2)CC1`, the Percent Effect is reported as 1.16%. Work on `Cc1ccc(CNc2ccn(CCC(N)=O)n2)c(Br)c1` yielded a Percent Effect of 1.48%. `Cc1nc(CNC(=O)c2cc(COc3ccccc3F)[nH]n2)n[nH]1` showed a Percent Effect of 5.27%. With `CCc1ccc(C(=O)NCC2CCCN2CC)o1` (centres undefined) the Percent Effect was 0.975%. Molecule `Cc1cnn(C2CCCN(C(=O)c3cc(-c4ccccc4C)n[nH]3)C2)c1` (centres undefined) has a Percent Effect of 1.68%. Molecule `COc1ncccc1C(=O)NCCn1nc(C)ccc1=O` has a Percent Effect of -4.66%. With `O=C1CCCCCN1Cc1cccc(OC(F)F)c1` the Percent Effect was 3.82%. `Cc1nn(C)c(C)c1C1CCCN1C(=O)c1ccc(C(N)=O)s1` (centres undefined) showed a Percent Effect of -0.19%. Work on `COCc1ncc(CN2CCC3(CCNCC3)CC2)cn1` yielded a Percent Effect of -3.83%. For `Cc1ccccc1NC(=O)CCNC(=O)c1ccoc1`, the Percent Effect was -10.8%. `COc1ccc(C)c(NC(=O)NCc2ncnn2C)c1` gave a Percent Effect of -3.74%. Work on `COCc1c(Cl)cccc1NC(=O)CNC(=O)C(C)(C)C` yielded a Percent Effect of -4.63%. `CC(=O)N[C@H]1CCO[C@@H](c2cccc(NC(=O)c3ccc(=O)[nH]n3)c2)C1` gave a Percent Effect of 14.1%. `Cc1nc(C(C)C)sc1C(C)N(C)C(=O)c1ccc(=O)n(C)n1` (centres undefined) gave a Percent Effect of -6.04%. Molecule `COc1cccc(S(=O)(=O)N2CCCCC2CCN2CCOCC2)c1` (centres undefined) has a Percent Effect of 39.4%. Work on `CN1CCN(C2CCN(C(=O)CCC3CCCC3)CC2)CC1` yielded a Percent Effect of 7.72%. `N#Cc1ccc(Cl)cc1NCC1CCOC1` (centres undefined) was tested, and the Percent Effect was 5.95%. `Cc1ncc2c(n1)CN(Cc1nc(-c3ccsc3)oc1C)CC2` showed a Percent Effect of -40.6%. `Cn1ccnc1CNC(=O)c1cncc(C2CCNCC2)n1` was tested, and the Percent Effect was 1.13%. For `CCCc1nnc(N2CCC(N3CCCC3)CC2)o1`, the Percent Effect was -4.2%. Work on `CC(C)Cc1noc(CC2CCS(=O)(=O)C2)n1` (centres undefined) yielded a Percent Effect of -13.3%. `COc1ccccc1C(C)(C)NC(=O)c1ccc(F)c(NC(C)=O)c1` showed a Percent Effect of -4.2%. `O=C(NCc1nccs1)N1CCOC(c2ccccc2Cl)C1` (centres undefined) showed a Percent Effect of 4.45%. In the case of `O=C1CC2(CCN(Cc3ccc(-c4ccccc4)s3)C2)C(=O)N1` (centres undefined), the Percent Effect is reported as 84.9%. `Cc1c(NC(=O)NC(C)CCO)cccc1OC1CCCC1` (centres undefined) gave a Percent Effect of -7.69%. `O=C1NCCN(C(=O)CCN2CCCO2)C1c1cccc(F)c1` (centres undefined) gave a Percent Effect of -5.73%. In the case of `Clc1cc(NCc2ncc[nH]2)nc2[nH]ccc12`, the Percent Effect is reported as 24.1%. `COCCN1CC2(CCCN(Cc3cc(=O)c(OC)co3)C2)CCC1=O` (centres undefined) was tested, and the Percent Effect was -2.15%. Work on `Cc1cc(CNC2(CO)CCOCC2)ccc1Br` yielded a Percent Effect of 5.13%. `O=C1CCCN1C1CCCN(CCn2cc(Cl)cn2)C1` (centres undefined) gave a Percent Effect of 7.29%. For `Cc1cc(NCCc2c(C)n[nH]c2C)nc(-c2cccnc2)n1`, the Percent Effect was -4.66%.
